Composite z-score and z-score data for 5 compounds are collected here from PubChem BioAssay.

Active and inactive are the calls of the source. Unless noted, how the calls were made is not given here.

Assay [1] relates to Wnt5a (protein binding on small-molecule microarray). The assay is described as follows: small molecules binding Wnt5a protein – biophysical, small-molecule microarray, 635/667 nm fluorescence, primary screen (AID 1142).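 Further: fluorescence read at 667 nm with signal to noise per printed feature.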 The conditions noted are these: 635 nm fluorescence, higher = more signal.
A short description of assay [2]: ATP-based viability of Huh7 replicon cells – cell-based, CellTiter-Glo luminescence, basal, 48 h, cytotoxicity control for HCV replication inhibitor project, primary screen (AID 1143).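 Further: Huh7 hepatoma cells carrying a hepatitis C replication reporter with no stimulus; test concentration not given here.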 The conditions noted are these: higher = more signal, called active from +8 up or from −8 down.
Assay [3] is described as follows: Pseudomonas biofilm growth suppression – PAO1 strain, BacTiter-Glo luminescence, LB-PBS, primary screen (AID 1144). Conditions: P. aeruginosa PAO1 biofilm, 12 h, higher = more signal.
Assay [4] in a line: basal CRE-LacZ reporter activity in PC12 – cell-based, unstimulated, primary screen (AID 1145). Conditions: no forskolin, luminescence, 4.5 h, higher = more signal, called active from +8 up or from −8 down.
The nature of assay [5]: forskolin-driven CRE-LacZ activity in PC12 – cell-based, CRE-LacZ reporter, forskolin-stimulated, primary screen (AID 1146).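 Further: PC12 cells with 6xCRE LacZ reporter stimulated by forskolin 10 µM; beta-galactosidase reporter signal reflecting CREB driven transcription.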 The conditions noted are these: luminescence, 4.5 h, higher = more signal, called active from +8 up or from −8 down.
The target of assay [6] is Streptavidin (Streptomyces avidinii) (UniProt P22629). Description: compounds binding control protein streptavidin – biophysical, small-molecule microarray, 635/667 nm fluorescence, artefact control for SMM compound annotation, primary screen (AID 1147).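 Further: signal reflects streptavidin binding to arrayed compounds as a control protein.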 Conditions: higher = more signal.
Sequence of Streptavidin (Streptomyces avidinii) (P22629 whole entry, looked up): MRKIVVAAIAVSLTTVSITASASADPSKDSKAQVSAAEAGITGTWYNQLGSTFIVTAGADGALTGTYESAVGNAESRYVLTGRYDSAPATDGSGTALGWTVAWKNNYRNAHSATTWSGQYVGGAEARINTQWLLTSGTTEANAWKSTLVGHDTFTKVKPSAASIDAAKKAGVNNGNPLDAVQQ
Assay [7] in a line: probe aInhba binding on compound microarray – biochemical, small-molecule microarray, 635/667 nm fluorescence, primary screen (AID 1148).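 Further: score merges 667nm spot fluorescence with signal-to-noise for antibody binding to printed compounds.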 The conditions noted are these: higher = more signal.
Assay [8] addresses Torsin-1A (Homo sapiens) (UniProt O14656). Description: TOR1A wild-type binding on microarray – cell lysate, small-molecule microarray, lysate, 635/667 nm, primary screen (AID 1149). Conditions: COS7 hTOR1A-WT lysate, 635 nm fluorescence, higher = more signal.
Assay [9] shares this target. Description: torsin A mutant lysate binding on microarrays – cell lysate, small-molecule microarray, COS7 lysate, 635/667 nm fluorescence, primary screen (AID 1150).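 Further: score pools 667 nm emission and signal to noise measuring lysate protein binding.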 The conditions noted are these: COS7 hTOR1A mutant lysate, 635 nm fluorescence, higher = more signal.
In assay [10] the test system is Sonic hedgehog protein (Shh). Description: Sonic hedgehog microarray binding compounds – biochemical, small-molecule microarray, 635/667 nm fluorescence, primary screen (AID 1151).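 Further: Shh protein binding to compounds spotted on small-molecule microarray slides; score combines spot fluorescence intensity with signal-to-noise across triplicate slides.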 The conditions noted are these: 635 nm fluorescence, higher = more signal.
Assay [11] can be described thus: optical density shifts of acrAB sulA E. coli – strain DRC41, OD650, 48 h, E. coli filamentation inducer project, primary screen (AID 1152).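 Further: E. coli MC1000 strain DRC41 lacking acrAB efflux pump and sulA.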 Conditions: higher = more signal, called active from +8 up or from −8 down.
Assay [12] can be described thus: probe aLefty1 binding on compound microarray – biochemical, small-molecule microarray, 635/667 nm fluorescence, primary screen (AID 1153).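 Further: score merges spot fluorescence with signal-to-noise ratio from the scanned slide images.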 The conditions noted are these: higher = more signal.
Assay [13] in a line: plasmodial surface anion channel blockers, osmotic lysis – cell-based, P. falciparum Indochina, OD700, 1 h, primary screen (AID 1154). The conditions noted are these: P. falciparum Indochina infected RBC osmotic lysis, higher = more signal, called active from +8 up or from −8 down.
Assay [14] can be described thus: plasmodial surface anion channel blockers, osmotic lysis – cell-based, P. falciparum Indochina, OD700, 2 h, primary screen (AID 1155).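 Further: lysis reports solute entry through the parasite surface anion channel PSAC.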 The conditions noted are these: P. falciparum Indochina infected erythrocytes, higher = more signal, called active from +8 up or from −8 down.
A short description of assay [15]: changes in parasitized red cell lysis, either direction – P. falciparum Indochina, OD700, 3 h, PSAC antagonist project, primary screen (AID 1156). The conditions noted are these: P. falciparum-infected erythrocytes, osmotic lysis, higher = more signal, called active from +8 up or from −8 down.
Assay [16] in a line: plasmodial surface anion channel blockers, osmotic lysis – cell-based, P. falciparum Indochina, OD700, 18 h, primary screen (AID 1157). Conditions: P. falciparum Indochina infected erythrocytes, osmotic lysis OD700, 18 h; higher = more signal, called active from +8 up or from −8 down.
Assay [17] can be described thus: S6 kinase pathway phospho-S6 level changes – cell-based, A549, cytoblot, luminescence, serum-stimulated, primary screen (AID 1158).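 Further: serum-stimulated A549 lung adenocarcinoma cells; signal is phosphorylated S6 detected by cytoblot immunostaining with HRP secondary.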 The conditions noted are these: 5 h, higher = more signal.
For assay [18], the target named is NADPH oxidase 2 (Homo sapiens) (UniProt P04839). Description: compounds shifting NOX2 Amplex Red fluorescence – cell-based, HEK293-NOX2, PMA-stimulated, NOX inhibitor project, primary screen (AID 1159). Further: test concentration not given here. The conditions noted are these: 45 min, higher = more signal, called active from +8 up or from −8 down.
Sequence of NADPH oxidase 2 (Homo sapiens) (P04839 whole entry, looked up): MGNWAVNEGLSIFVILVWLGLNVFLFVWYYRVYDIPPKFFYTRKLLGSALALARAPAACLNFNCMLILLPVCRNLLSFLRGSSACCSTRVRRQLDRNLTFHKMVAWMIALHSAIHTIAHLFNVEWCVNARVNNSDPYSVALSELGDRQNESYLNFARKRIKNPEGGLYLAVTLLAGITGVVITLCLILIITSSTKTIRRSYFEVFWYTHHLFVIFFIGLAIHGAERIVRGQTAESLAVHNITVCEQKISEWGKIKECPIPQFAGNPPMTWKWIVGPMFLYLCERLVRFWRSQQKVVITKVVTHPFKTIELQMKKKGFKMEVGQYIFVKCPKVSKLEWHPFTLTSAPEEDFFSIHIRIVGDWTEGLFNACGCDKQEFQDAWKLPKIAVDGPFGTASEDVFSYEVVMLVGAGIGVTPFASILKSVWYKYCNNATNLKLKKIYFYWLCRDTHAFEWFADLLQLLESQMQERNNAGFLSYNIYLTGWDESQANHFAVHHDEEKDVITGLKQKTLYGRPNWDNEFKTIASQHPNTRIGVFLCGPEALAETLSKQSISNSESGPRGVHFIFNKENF
For assay [19], the target named is NADPH oxidase 4 (Homo sapiens) (UniProt Q9NPH5). Description: compounds shifting NOX4 Amplex Red fluorescence – cell-based, HEK293-NOX4, tetracycline-induced, NOX inhibitor project, primary screen (AID 1160). The conditions noted are these: HEK293-NOX4, Amplex Red H2O2 fluorescence, 45 min; higher = more signal, called active from +8 up or from −8 down.
Sequence of NADPH oxidase 4 (Homo sapiens) (Q9NPH5 whole entry, looked up): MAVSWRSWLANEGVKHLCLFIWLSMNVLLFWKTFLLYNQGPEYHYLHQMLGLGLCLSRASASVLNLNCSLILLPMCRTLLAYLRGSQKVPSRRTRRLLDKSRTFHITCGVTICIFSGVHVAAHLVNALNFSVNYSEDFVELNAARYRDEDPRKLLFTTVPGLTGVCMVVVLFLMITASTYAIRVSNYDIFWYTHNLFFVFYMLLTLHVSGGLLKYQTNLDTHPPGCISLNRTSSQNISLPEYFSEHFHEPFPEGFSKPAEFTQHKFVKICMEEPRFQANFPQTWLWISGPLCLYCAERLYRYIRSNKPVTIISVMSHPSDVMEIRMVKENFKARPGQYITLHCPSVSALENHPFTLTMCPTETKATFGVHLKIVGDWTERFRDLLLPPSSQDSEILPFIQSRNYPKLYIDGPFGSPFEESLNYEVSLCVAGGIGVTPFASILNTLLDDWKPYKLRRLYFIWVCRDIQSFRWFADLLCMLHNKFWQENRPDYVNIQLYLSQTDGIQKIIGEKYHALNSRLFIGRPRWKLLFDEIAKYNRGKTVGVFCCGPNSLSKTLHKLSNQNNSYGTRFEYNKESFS
The target in assay [20] is NADPH oxidase 5 (Homo sapiens) (UniProt Q96PH1). The assay is described as follows: compounds shifting NOX5 Amplex Red fluorescence – cell-based, HEK293-NOX5, NOX inhibitor project, primary screen (AID 1161). The conditions noted are these: HEK293-NOX5, ionomycin, 45 min, higher = more signal.
Sequence of NADPH oxidase 5 (Homo sapiens) (Q96PH1 whole entry, looked up): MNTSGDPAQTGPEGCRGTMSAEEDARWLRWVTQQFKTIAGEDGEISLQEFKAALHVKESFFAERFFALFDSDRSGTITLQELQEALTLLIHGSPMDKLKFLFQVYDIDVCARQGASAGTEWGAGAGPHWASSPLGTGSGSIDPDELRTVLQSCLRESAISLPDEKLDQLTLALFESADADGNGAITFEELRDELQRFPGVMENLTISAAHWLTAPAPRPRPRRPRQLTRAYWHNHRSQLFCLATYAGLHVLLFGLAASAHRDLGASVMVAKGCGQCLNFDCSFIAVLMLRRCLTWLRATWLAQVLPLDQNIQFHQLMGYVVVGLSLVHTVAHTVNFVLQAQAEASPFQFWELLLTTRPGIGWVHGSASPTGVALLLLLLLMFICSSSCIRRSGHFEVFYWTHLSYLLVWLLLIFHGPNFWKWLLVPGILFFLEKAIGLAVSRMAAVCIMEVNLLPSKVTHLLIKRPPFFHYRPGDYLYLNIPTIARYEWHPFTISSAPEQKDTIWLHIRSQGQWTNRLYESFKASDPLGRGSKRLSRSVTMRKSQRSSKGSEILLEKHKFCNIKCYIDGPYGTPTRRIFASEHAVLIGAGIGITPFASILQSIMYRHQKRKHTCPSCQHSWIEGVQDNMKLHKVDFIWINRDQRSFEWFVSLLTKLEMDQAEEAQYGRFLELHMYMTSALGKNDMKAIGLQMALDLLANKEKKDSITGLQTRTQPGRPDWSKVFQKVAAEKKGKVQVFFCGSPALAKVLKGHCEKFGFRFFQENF

Sequence of Torsin-1A (Homo sapiens) (O14656 whole entry, looked up): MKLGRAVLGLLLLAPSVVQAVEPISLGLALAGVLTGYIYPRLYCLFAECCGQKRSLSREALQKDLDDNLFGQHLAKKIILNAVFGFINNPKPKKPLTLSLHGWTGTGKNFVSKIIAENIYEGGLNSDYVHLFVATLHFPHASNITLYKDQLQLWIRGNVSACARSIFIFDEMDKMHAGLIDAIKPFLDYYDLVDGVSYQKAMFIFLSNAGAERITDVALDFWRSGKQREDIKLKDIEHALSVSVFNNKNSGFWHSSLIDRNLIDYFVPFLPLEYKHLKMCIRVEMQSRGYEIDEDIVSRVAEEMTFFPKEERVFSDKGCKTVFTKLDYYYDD

Turning to `COCCOC(=O)N1C(=O)[C@@]2(c3cc(C#CCNC(N)=O)ccc31)[C@H](C(=O)N1CCN(c3ncccn3)CC1)[C@H]1C(=O)O[C@H](c3ccccc3)[C@H](c3ccccc3)N1[C@@H]2c1ccc(OCCO)cc1`, the composite z-score in [1] was 0.344; in assay [6] it was 0.619; in assay [7], 0.0154; with Torsin-1A (Homo sapiens) [8], 1.44; with Torsin-1A (Homo sapiens) [9], 0.453; in assay [10], 0.911. In assay [12], this compound had a composite z-score of 0.267. Besides, the z-score in assay [2] is 0.0164 (inactive); in assay [3], -0.82 (inactive); in [4], 1.04 (inactive); in assay [5], -0.0748 (inactive); in [11] it was -0.492 (inactive); in [13] it was 6.11 (inactive). The z-score was 1.93 (inactive) in assay [14]; 1.26 (inactive) in assay [15]; 0.778 (inactive) in assay [16]; -0.319 in assay [17]; 1.64 (inactive) in [18]; 0.971 (inactive) in [19]. Also, the z-score in assay [20] was -0.121.

For `C=CC[C@]1(C(=O)NCCCOC)N=C(c2ccc(OCCCO)cc2)O[C@H]1c1ccccc1CN=[N+]=[N-]`, the composite z-score is 1.11 in [1]; 0.828 in assay [6]; 0.149 in assay [7]; 0.883 in the assay with Torsin-1A (Homo sapiens) [8]; 0.749 with Torsin-1A (Homo sapiens) [9]; -0.0138 in [10]. The composite z-score in assay [12] amounted to 0.443. Also, the z-score was -1.34 (inactive) in [2]; 0.162 (inactive) in assay [3]; 1.49 (inactive) in assay [4]; -1.41 (inactive) in [5]; -0.653 (inactive) in [11]; 13.6 (active) in assay [13]. In addition, the z-score was 1.21 (inactive) in assay [14]; 1.37 (inactive) in [15]; 0.424 (inactive) in assay [16]; -0.102 in assay [17]; 0.324 (inactive) in [18]; 0.649 (inactive) in [19]. Besides, the z-score in assay [20] is -0.973.

`CCCCCCc1nc(-c2ccc(OC)nc2)cc2c1[Si](C(C)C)(C(C)C)O[C@H]2c1ccccc1`: the composite z-score in [1] is 0.323; in assay [6], 0.111; in assay [7], 0.136; with Torsin-1A (Homo sapiens) [8] it was 0.0114; with Torsin-1A (Homo sapiens) [9], -0.234; in assay [10] it was 1.21. Moreover, the composite z-score in assay [12] was -0.0559. In addition, the z-score in assay [2] is -0.295 (inactive); in assay [3] it was 0.0731 (inactive); in assay [4], 0.773 (inactive); in assay [5], 0.03 (inactive); in [11], -1.03 (inactive); in [13], 0.614 (inactive). Besides, the z-score in assay [14] is 0.139 (inactive); in assay [15], 0.245 (inactive); in [16], -0.353 (inactive); in [17], -0.168; in [18] it was 0.0155 (inactive); in [19], -0.95 (inactive). Besides, the z-score in assay [20] was -1.64.

Consider `COC(=O)[C@@]1(CCC(=O)OC(C)(C)C)N=C(c2ccc(OCCCO)cc2)O[C@H]1c1ccccc1N=[N+]=[N-]`, for which the composite z-score in assay [1] is 0.174; in [6], -0.0572; in assay [7], -0.101; with Torsin-1A (Homo sapiens) [8], -0.184; in the assay with Torsin-1A (Homo sapiens) [9] it was -0.143; in assay [10], 0.696. This compound also showed a composite z-score in assay [12] of -0.39. The z-score in [2] is -4.35 (inactive); in assay [3], -0.656 (inactive); in assay [4], 2.68 (inactive); in assay [5] it was -1.21 (inactive); in assay [11], -0.871 (inactive); in assay [13] it was 28.2 (active). In addition, the z-score in assay [14] is 25.2 (active); in assay [15], 1.67 (inactive); in assay [16], 5.1 (inactive); in [17] it was -0.117; in [18] it was -2.9 (inactive); in assay [19], 0.248 (inactive). Besides, in assay [20], the z-score was -2.56.

On to `C[N+](C)(C)CCCCNC(=O)[C@@H]1C[C@@H]2C(=O)N[C@@H](Cc3ccccc3)C(=O)N2[C@@H]1c1cccc(OCCO)c1`, for which the composite z-score in assay [1] is 0.175; in [6] it was -1.02; in assay [7], -0.179; with Torsin-1A (Homo sapiens) [8], 0.938; with Torsin-1A (Homo sapiens) [9], 0.713; in assay [10], 1.91. In addition, in [12], the composite z-score is -0.0094. Also, the z-score is -0.36 (inactive) in assay [2]; -0.314 (inactive) in [3]; -0.26 (inactive) in [4]; -0.471 (inactive) in assay [5]; 1.04 (inactive) in [11]; 3.16 (inactive) in assay [13]. In addition, the z-score in assay [14] is 0.469 (inactive); in assay [15] it was -1.44 (inactive); in assay [16] it was 0.13 (inactive); in assay [17], 1.91; in assay [18], -0.682 (inactive); in [19], -0.331 (inactive). For the same compound, in [20], the z-score was found to be 0.856.
